Sampled rows, rich in hits. Any-hit rate of the full collection: about 2.3%.
TDP-43 yeast inh = rescues yeast growth from TDP-43 toxicity; AID 652104; TDP-43 expressing yeast growth rescue, BacTiter-Glo, 24 h; Potency, µM (highest dose often 46.1 µM), for the others: at the top dose growth rescue (activation), actives largely listed as activators; hit rate 1.8% among 410,000; further: % of control where 0% means no effect; nearly all actives have a fitted effect of over 50% in size
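Readout is BacTiter-Glo luminescence of cell growth, so inhibitors register as activators. TDP-43-expressing yeast at OD600=0.02 in galactose medium, after raffinose pregrowth to mid-log, were incubated with compound for 24 hr at 30 deg C.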
FUS suppressor = suppressors of FUS proteinopathy in yeast | AID 1347120 | hit rate 0.24% among 390,000 | S. cerevisiae FUS-expressing, growth rescue, OD600, 24 h | Potency, µM (titrated, usually from 76.6 µM), hits mostly activators;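 further: plate controls were DMSO vehicle for no effect and reference control for full effect; nearly all actives have a fitted effect of over 55% in size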
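Steps: raffinose overnight preculture; dilution to OD 0.005 in 2% galactose minimal medium; compound addition (concentration series); 24hr at 30C, 99% humidity; absorbance read at 600 nm.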
uPA surface inh = blocks generation of uPA at the cell surface | cell surface uPA generation assay, qHTS | Potency, µM (doses to about 38.3 µM), for the others: at the highest dose activity change, negative = inhibition, actives largely listed as inhibitors | hit rate 0.31% among 330,000 | AID 540303; active means well fitted inhibition curve with a large enough effect; inconclusive means small, poorly fitted or top-dose-only effect; inactive means no such curve, though single readings can be large or run the other way; tested in mouse RAW 264.7 cells; further: on the % scale 0 is the no-effect control and ±100 the full control effect; nearly all actives have a fitted effect of over 55% in size
Abeta rescue = compounds reversing amyloid beta toxicity in yeast; yeast expressing A-beta42, growth rescue, OD600, 48 h; response scale: 0% DMSO, 100% iron-clioquinol control; Potency, µM (doses to about 46.1 µM), usual class: activators; hit rate 0.063% among 410,000; AID 1347071; further: nearly all actives have a fitted effect of over 55% in size
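Yeast growth medium received pinned compounds, then yeast cells expressing toxic A-beta were added; plates incubated at 30 C for 48 hr. Growth read as absorbance at 600 nm, normalized to DMSO and equimolar FeCl3 plus clioquinol controls.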
aSyn rescue = alpha-synuclein toxicity inhibition in yeast | Yeast expressing alpha-synuclein, growth rescue, BacTiter-Glo, 24 h | Potency, µM (top dose mostly 46.1 µM), inactives show at the top dose growth rescue (activation), most hits filed as activators | hit rate 0.14% among 370,000; further: % of control where 0% means no effect; nearly all actives have a fitted effect of over 65% in size
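Galactose-induced alpha-syn yeast (OD600=0.02, raffinose-pregrown) + pinned cpd, 24 hr, 30 deg C; growth by BacTiter-Glo luminescence. Growth restoration scores as activation.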
Chronic BCR inh = blocks chronic active B-cell receptor signaling; ABC-DLBCL IkBa-CBG/CBR reporter, luminescence ratio, 4 h; Potency, µM (doses to about 46.1 µM), without a hit: top-dose activity change, negative = inhibition, hits mostly inhibitors; hit rate 0.05% among 340,000; AID 493014; active means well fitted inhibition curve with a large enough effect in the signal ratio, with a control signal flat, not every such curve was filed as active; inconclusive means small, poorly fitted or top-dose-only effect, or effect the other way, or a change in a side signal; the % refers to the signal ratio;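 further: plate controls were basal doxycycline-induced cells for no effect and cells given 10 µM MG132 for full effect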
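Compounds up to 46 uM were incubated four hours with TMD8 cells whose green CBG68 luciferase is fused to IkappaBalpha; red CBR luminescence normalised the signal, and concentration-effect curves were fitted to fusion, red and ratio data.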
* = called active by the depositor; i = inactive; ? = inconclusive; · = no result shown. Unless noted, the call rests on the fitted dose curve; in most records, active means well fitted curve in the direction sought with a large enough effect; inconclusive means small, poorly fitted or top-dose-only effect, or another doubt; inactive means no such curve, though single readings can be large; an effect the other way counts as inactive or inconclusive. Potency means the concentration at half of the fitted maximal effect.

SMILES	TDP-43 yeast inh	FUS suppressor	uPA surface inh	Abeta rescue	aSyn rescue	Chronic BCR inh
O=C1ON=C(c2ccccc2)/C1=C/c1ccc(OS(=O)(=O)c2ccccc2)cc1	13µM*	·	-3%	i	6%	-2%
CCOc1ccc(NC(=S)N(CCc2c(C)[nH]c3ccc(C)cc23)Cc2ccco2)cc1	4%	25µM*	-22%	i	1%	-5%
Cc1nc([N+](=O)[O-])c(Br)n1CC(=O)c1ccc(F)cc1	6%	i	-13%	i	3%	?
CC(=O)CCc1ccc(Oc2nc(-c3cccnc3)nc3ccccc23)cc1	14µM*	i	8%	i	9%	0%
CCCCOc1ccc(CSC2=NCCN2)cc1[N+](=O)[O-]	-19%	i	6.3µM*	i	0%	?
COc1cccc(/C=C2\SC(=S)N(CCCC(=O)N3CCCCC3CCO)C2=O)c1 (stereo unspecified)	4%	?	-55%	·	?	?
COc1ccccc1-c1cc(C(=O)N2CCN(c3ccccc3OC)CC2)no1	18µM*	i	·	i	19%	?
C=CCn1c(SCC(=O)Nc2cc3oc4ccccc4c3cc2OC)nnc1-c1cnccn1	17%	i	2%	i	2%	10%
COc1cc(/C=C(\C#N)C(N)=O)ccc1OS(=O)(=O)c1ccc(C)cc1	18µM*	i	-27%	i	-6%	-2%
O=S(=O)(NCCOc1ccccc1Cl)c1ccc2oc3ccccc3c2c1	19%	i	7%	i	?	·
O=C(Nc1nc2cc3c(cc2s1)OCO3)C1CCCCC1	8%	i	-8%	i	-4%	?
CCN(CC)c1nc(N)c([N+](=O)[O-])c(NCCO)n1	-5%	·	?	i	1%	-4%
COc1ccc(OCC(O)COc2ccc(C(=O)O)cc2)cc1 (stereo unspecified)	·	i	-2%	i	·	4%
O=C1OC[C@H]2CCCN2C(=O)[C@@H](CC(=O)N(CCO)Cc2ccccc2)C/C=C\CC[C@@H]1Cc1ccc(F)cc1	20%	?	-3%	i	1%	3%
CSc1nc(NCCOCCO)c2sc3nc(-c4ccco4)c4c(c3c2n1)CCC4	-3%	?	4%	i	8%	1%
CCOC(=O)N1CCN(c2ncc3c(n2)CC(c2ccccc2O)CC3=O)CC1 (stereo unspecified)	6%	i	·	i	5%	·
COc1cccc(/C=N/NC(=O)c2[nH]nc3c2CCc2ccccc2-3)c1	18%	i	-3%	i	1%	18µM*
COc1ccc(NC(=O)c2cc(-c3cc(F)ccc3OC(C)C)n[nH]2)cc1OC	35µM*	i	·	i	2%	·
COc1ccc(/C=N/NC(=O)c2ccc(CSc3nc(C)cc(C)n3)cc2)c(OC)c1OC	25%	·	-13%	i	2%	-3%
O=C1c2cnc3ncnn3c2CC2c3ccccc3CCN12 (stereo unspecified)	-16%	i	1%	i	-9%	9%
CCc1ccc(NS(=O)(=O)c2ccc3[nH]cc(C(=O)NC4CCCC4)c(=O)c3c2)cc1	11%	28µM*	·	i	·	·
COc1ccc(/C=N/NC(=O)c2ccc(CSc3nc(C)cc(C)n3)cc2)cc1O	-6%	?	-15%	i	-4%	16µM*
O=C1C=CC(=C(c2ccc(O)cc2)c2ccc(O)cc2)C=C1	0%	i	2µM*	i	-1%	?
COc1ccc(-c2cc(C(=O)N3CCN(c4ccccc4)CC3)no2)cc1	11µM*	i	1%	i	6%	?
CCOc1ccc(CCN2C(=S)N([C@@H](CC(C)C)CN3CCC[C@@H]3CN3C(=S)NC[C@@H]3Cc3ccccc3)C[C@@H]2Cc2ccc(O)cc2)cc1	1%	28µM*	·	i	-40%	·
COc1ccc(Cn2c(=O)sc3ccccc3c2=O)cc1	11µM*	i	0%	i	?	?
